# High-throughput results as filed in PubChem BioAssay.
# This is a sample that favours compounds with a hit; in the whole collection about 5.8% have one here.
# KB-3-1 cytotox: KB-3-1 parental cell cytotoxicity. KB-3-1 viability, CellTiter-Glo ATP luminescence, 72 h. Potency, µM (doses to about 46.1 µM), usual class: cytotoxic. 400,000 compounds, 1.4% hits. AID 1347075; also: % is scaled to controls: 0 for no effect and ±100 for the full control effect; nearly all actives have a fitted effect of over 60% in size
#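 Using CellTiter-Glo luminescence, growth of non-resistant KB-3-1 adenocarcinoma cells is assessed 72 h after pin-tool compound addition at 37 °C. Normalized responses across the concentration series yield fitted curves.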
# PINK1 expr mod: changes PINK1 expression; PINK1 immunofluorescence, high-content cytometry, 24 h; Potency, µM (titrated, usually from 76.6 µM), for inactives: at the top dose activation (PINK1 increase), usual class: activators; 410,000 compounds, 0.2% hits; active = well fitted activation curve with a large enough effect; inconclusive = small, poorly fitted or top-dose-only effect; cell line not stated here; also: % of control where 0% means no effect; nearly all actives have a fitted effect of over 65% in size
#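 Compound titrations (5 concentrations, 24 h) on a stable cell line; DMSO and CCCP controls. Endpoint: fixed-cell PINK1 immunofluorescence with mitochondrial, cell and nuclear markers, scanned by microplate cytometer.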
# SW480 rerep: DNA re-replication induction in SW480 cells. 340,000 compounds, 1.8% hits. SW480 DNA re-replication, Hoechst DNA content imaging, 48 h. Potency, µM (top dose mostly 46.1 µM), without a hit: top-dose re-replication activation, most hits filed as activators; also: % of control where 0% means no effect; nearly all actives have a fitted effect of over 55% in size
#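 Readout is total intensity of Hoechst-stained nuclei, excited at 405 nm and collected at 500-530 nm. Compound treatment lasted 48 hr at 37 C in 5% CO2 before staining.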
# MCF10A rereplic: inducers of DNA re-replication in MCF 10A breast cells; Potency, µM (top dose mostly 46.1 µM), for inactives: at the highest dose activity, positive = re-replication, usual class: activators; 350,000 compounds, 2.9% hits; AID 624296; MCF 10A DNA re-replication, Hoechst nuclear intensity, 48 h; also: % of control where 0% means no effect; nearly all actives have a fitted effect of over 50% in size
# ALOX12 inh: blocks human arachidonate 12S-lipoxygenase | Potency, µM (top dose mostly 108 µM), for inactives: at the highest dose activity change, negative = inhibition, most hits filed as inhibitors | 580,000 compounds, 1.1% hits | P18054 | purified 12hLO, xylenol orange hydroperoxide absorbance | AID 1671190; also: % is scaled to controls: 0 for no effect and ±100 for the full control effect
# Target sequence (P18054 whole entry, looked up): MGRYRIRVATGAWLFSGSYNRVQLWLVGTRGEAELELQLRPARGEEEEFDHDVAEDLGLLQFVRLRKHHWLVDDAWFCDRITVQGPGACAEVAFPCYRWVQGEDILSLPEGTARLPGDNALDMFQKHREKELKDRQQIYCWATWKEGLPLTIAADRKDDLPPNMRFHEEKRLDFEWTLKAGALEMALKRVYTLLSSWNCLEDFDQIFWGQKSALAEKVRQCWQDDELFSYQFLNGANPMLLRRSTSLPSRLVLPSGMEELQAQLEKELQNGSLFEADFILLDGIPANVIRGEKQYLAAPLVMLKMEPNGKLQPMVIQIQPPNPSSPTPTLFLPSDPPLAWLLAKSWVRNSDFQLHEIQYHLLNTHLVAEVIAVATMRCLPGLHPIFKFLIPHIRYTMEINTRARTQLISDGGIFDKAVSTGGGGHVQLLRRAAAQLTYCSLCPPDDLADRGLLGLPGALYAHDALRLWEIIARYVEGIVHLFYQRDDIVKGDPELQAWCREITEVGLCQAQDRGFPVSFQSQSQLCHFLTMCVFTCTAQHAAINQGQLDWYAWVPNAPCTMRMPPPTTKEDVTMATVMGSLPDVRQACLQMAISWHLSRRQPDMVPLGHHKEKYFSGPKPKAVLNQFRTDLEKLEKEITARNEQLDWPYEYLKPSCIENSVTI
#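 Purified human 12hLO at 150 nM in 25 mM Hepes, 0.01% Triton X-100, pH 7.0, preincubated 15 min at room temperature with compound. Reaction started with 40 uM arachidonic acid, 30 min at room temperature. Hydroperoxide measured by Fe-xylenol orange, 573/405 nm absorbance ratio.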
# KB-V1 MDR tox: KB-V1 MDR subline cytotoxicity | KB-V1 MDR cells viability, CellTiter-Glo, 72 h | Potency, µM (highest dose often 46.1 µM), hits mostly cytotoxic | 400,000 compounds, 3.4% hits; also: % is scaled to controls: 0 for no effect and ±100 for the full control effect; nearly all actives have a fitted effect of over 60% in size
#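 Cytotoxicity via CellTiter-Glo luminescence after 72 h compound exposure at 37 degrees C. Cells: drug-selected KB-V1 line, DMEM phenol-red free plus 10% FBS. Compounds tested at multiple concentrations; normalized data fitted to concentration-effect curves.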
# Starred values were filed as active, the others as inactive; i = inactive; ? = inconclusive; · = not tested or not shown; ! = a repeat was not active; [ ] = remark or other dose. Unless noted, calls follow the shape of the dose curve; as a rule, active = well fitted curve in the direction sought with a large enough effect; inconclusive = small, poorly fitted or top-dose-only effect, or another doubt; inactive = no such curve, though single readings can be large; an effect the other way counts as inactive or inconclusive. Potency is read from the fitted curve at half-maximal effect.
SMILES,KB-3-1 cytotox,PINK1 expr mod,SW480 rerep,MCF10A rereplic,ALOX12 inh,KB-V1 MDR tox
CCCc1noc(-c2ccn3c(CNC(=O)C(C)Oc4ccccc4)nnc3c2)n1 (stereo unspecified),·,·,·,·,4.8%,·
Cc1nc2ncnn2c(N(C)C)c1Cc1ccccc1,·,·,·,·,11.9%,·
Cc1ccc(NC(=O)CSc2nc3c(cnn3-c3ccc(C)cc3)c(=O)[nH]2)cc1,·,·,·,·,-0.6%,·
Cc1cc(=O)oc2cc(OCc3nc(CC(C)C)no3)ccc12,·,·,·,·,-27.8%,·
COc1ccc(-c2csc(NC(=O)CN3CCN(c4cccc(C(F)(F)F)c4)CC3)n2)cc1,·,·,·,·,13.8%,·
O=C(Nc1ccc2oc(-c3ccccc3F)nc2c1)c1ccc2c(c1)OCCO2,i,-0.4%[38.3 µM],8.7%,?,-5.4%,18.4µM*
CCOC(=O)CSc1snnc1C,i,26.9%[38.3 µM],-12.2%,-2.6%,0.0%,i
CCOC(=O)Nc1ccc(NS(=O)(=O)c2cc(F)ccc2F)cc1,·,·,·,·,8.4%,·
CC(C)C(=O)Nc1ncc(Cc2ccccc2Cl)s1,i,6.9%,0.1%,2.7%,0.0%,i
Cc1cccc(OC(C)C(=O)N(Cc2cccs2)C2CCS(=O)(=O)C2)c1C (stereo unspecified),i,-2.5%[38.3 µM],4.6%,3.6%,-9.8%,5.8µM*
O=S(=O)(c1ccc(Br)cc1)N1CCN(c2cc(-c3ccccc3)nc3ncnn23)CC1,?,-4.2%[38.3 µM],-1.9%,24.1%,-14.0%,13µM*
O=C(O)CCC(=O)OCCN(Cc1ccc(Oc2ccc([N+](=O)[O-])cc2)cc1)C(=O)C(Cl)Cl,i,-4.9%,-0.9%,7.6%,-11.8%,23.1µM*
Cn1cc(/C=N/n2cnc3sc4c(c3c2=O)CCCC4)c2ccccc21,?,-1.0%,18.4µM*,?,16.3%,20.6µM*
Cc1cc(Br)cc2c1N(Cc1ccccc1OC(C)C)C(=O)C2=O,·,20.3%,·,·,4.47µM*!,·
CCCCOc1ccc(C(O)C(CN2CCCCC2)c2ccccc2)cc1 (stereo unspecified),?,17.7%,?,?,?,i
O=C1NC2(C(=O)Nc3ccc(F)c(Cl)c3)CCC(=O)N2c2ccccc21 (stereo unspecified),·,·,·,·,48.7%,·
Nc1nc(=S)[nH]c2c1C1(CCCCC1)Cc1ccccc1-2,?,7.0%,-92.5%,1.7%,?,23.1µM*
Cc1ccc(S(=O)(=O)NCC(C)O)cc1C (stereo unspecified),·,·,·,·,20.8%,·
O=C1CCC(/C=C/c2ccccc2)=NN1Cc1ccccc1Cl,i,7.3%,1.4%,12.8%,68.7%,i
CCN(CC)C(CNC(=O)c1nn(C)c(=O)c2ccccc12)c1ccccc1 (stereo unspecified),·,·,·,·,40.1%,·
COc1ccc(S(=O)(=O)N2CCOCC2)cc1,?,0.2%,·,·,·,?
CCc1ccc(N=C2NC(=O)CS2)cc1,i,-1.7%,-1.1%,-0.7%,0.0%,?
COc1ccc(N(C(=O)c2snc(C(N)=O)c2N)C(C(=O)NC2CCCC2)c2ccc(F)cc2)c(OC)c1 (stereo unspecified),i,19.6%,4.7%,7.1%,-1.8%,i
CCn1cc(C(=O)O)c(=O)c2cnc(N3CCN(C(=S)Nc4ccccc4)CC3)nc21,i,-1.4%,-67.6%,?,-19.5%,i
CCOc1cc(S(=O)(=O)Nc2ccc(CC)cc2)ccc1Cl,?,5.9%[38.3 µM],2.4%,?,?,14.6µM*
SMILES,KB-3-1 cytotox,PINK1 expr mod,SW480 rerep,MCF10A rereplic,ALOX12 inh,KB-V1 MDR tox
COc1ccc(Cl)cc1NC(=O)NC(C)c1ccncc1 (stereo unspecified),i,0.6%[38.3 µM],0.4%,?,-22.5%,18.4µM*
COc1ccc(F)cc1-c1ccc(C(=O)O)cc1,·,·,·,·,9.3%[12.5 µM],·
Cc1cc(N2C(=O)C(O)=C(C(=O)c3ccc(C)o3)C2c2ccc([N+](=O)[O-])cc2)no1 (stereo unspecified),i,1.9%,-14.2%,-5.7%,39.8µM*,i
COc1ccc(C(C(=O)NC2CCCC2)N(C(=O)c2snc(-c3ccc(F)cc3)c2N)c2cccc(F)c2)cc1 (stereo unspecified),i,?,20.6µM*,?,-15.7%,i
COc1ccc(CCNc2nc3c(c(=O)n(C)c(=O)n3C)n2C)cc1OC,i,-0.3%[38.3 µM],-2.7%,6.2%,0.0%,14.6µM*
N#Cc1ccc(N2C[C@@H]3OCC(=O)N(CC4CCCCC4)[C@@H]3C2)nc1,·,·,·,·,8.1%[176 µM],·
Cc1cccc(NC(=O)NC2CCSc3ccccc32)c1 (stereo unspecified),·,·,·,·,-24.9%,·
CCOc1ccc(CC(=O)N/N=C(\C)c2cccnc2)cc1OCC,i,4.2%,1.9%,20.6µM*,i,i
O[C@H]1CC[C@@H](Cc2cc(-c3ccc(F)cc3)on2)O[C@@H]1CNCc1ccccc1Cl,·,·,·,·,10.5%[176 µM],·
CCOc1cc(-c2c(C)c(CC)nc(N)c2C#N)ccc1O,?,3.9%,16.7%,?,0.0%,18.4µM*
CCOC(=O)c1c(NC(=O)Cn2cnc([N+](=O)[O-])n2)sc2c1CCC(C)C2 (stereo unspecified),i,9.8%,1.9%,2.4%,-2.8%,i
CCNC(=S)NNC(=O)c1ccccn1,i,-0.8%,-324.1%,21.4%,10.8%,11.6µM*
CC(C)(C)C(=O)N(Cc1ccc2cc[nH]c2c1)C1CC1,·,·,·,·,-4.7%,·
CCOc1ccc(C2NC(=O)NC(C)=C2C(=O)OCc2ccccc2)cc1 (stereo unspecified),?,-0.2%,?,20.6µM*,22.7%,?
COC(=O)c1sc2ccccc2c1-n1cccc1C(=O)C(=O)Nc1ccc(OC)cc1,5.8µM*,6.0%,-5.2%,28.3%,32.5%,8.2µM*
COC(=O)CCCCCN1C(=O)/C(=C\c2ccncc2)SC1=S,i,2.3%,1.0%,25.9µM*,?,i
COC(=O)CSc1ncnc2scc(-c3ccccc3)c12,i,-1.5%,?,0.0%,5.3%,i
CC(N)c1ccc(NS(C)(=O)=O)cc1 (stereo unspecified),·,·,·,·,6.8%,·
COc1ccc(-c2c3c(=O)n(C)c(=O)n(C)c3cn2Cc2ccccn2)cc1,i,0.2%[38.3 µM],?,18.4µM*,19.2%,i
CCCC[n+]1c(-c2ccc(Cl)cc2Cl)csc1Nc1ccccc1,i,7.7%,0.8%,23.1µM*,-19.2%,?
O=S(=O)(O)c1cccc2cccc(Nc3ccccc3)c12,i,0.0%,16.4µM*,20.6µM*,39.8µM*,i
COCCOC(=O)C1=C(C)OC(N)=C(C#N)C1c1cc2cccc(C)c2nc1Cl (stereo unspecified),i,5.1%,4.3%,23.1µM*,2.8%,i
COc1ccc(NC(=O)NC(C)c2ccc3c(c2)OCO3)cc1OC (stereo unspecified),?,-0.4%,-3.0%,1.5%,1.8%,i
CCN(C(=O)c1cc(Cl)ccc1Cl)C1CCS(=O)(=O)C1 (stereo unspecified),i,2.7%,-23.4%,11.7%,1.6%,18.4µM*
CC(C)(c1ccccc1)c1ccc(OCC(O)CNC2CCN(Cc3ccccc3)CC2)cc1 (stereo unspecified),?,-2.0%,10.8%,?,?,18.4µM*
